Test results as given in PMC5540273 (PLoS ONE, 2017).

Assays:
Settings in all cases: concentration: 1 μM, replicates: in singlicate; n = 1
[1] = tested on: AAK1
[2] = tested on: ABL1-nonphosphorylated
[3] = tested on: ABL1-phosphorylated
[4] = tested on: ABL2
[5] = tested on: ACVR1B
[6] = tested on: ACVR1
[7] = tested on: ACVR2A
[8] = tested on: ACVR2B
[9] = tested on: ACVRL1
[10] = tested on: T1, ADCK3
T1 construct: gene CABC1

[11] = tested on: ADCK4
[12] = tested on: AKT1
[13] = tested on: AKT2
[14] = tested on: AKT3
[15] = tested on: ALK
[16] = tested on: T2, AMPK-alpha1
T2 construct: gene PRKAA1

[17] = tested on: T3, AMPK-alpha2
T3 construct: gene PRKAA2

[18] = tested on: ANKK1
[19] = tested on: T4, ARK5
T4 construct: gene NUAK1

[20] = tested on: T5, ASK1
T5 construct: gene MAP3K5
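Further: KINOMEscan kinase panel screen.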

SMILES	%Inh [1]	%Inh [2]	%Inh [3]	%Inh [4]	%Inh [5]	%Inh [6]	%Inh [7]	%Inh [8]	%Inh [9]	%Inh [10]	%Inh [11]	%Inh [12]	%Inh [13]	%Inh [14]	%Inh [15]	%Inh [16]	%Inh [17]	%Inh [18]	%Inh [19]	%Inh [20]
Cc1ccc(C)c(NC(=O)NC2CCN(c3ccnc(Nc4ccc(F)cc4)n3)C2)c1 (centres unmarked) [GSK1379720]	6%	0%	0%	7%	0%	14%	0%	0%	0%	0%	48%	0%	19%	0%	28%	7%	0%	0%	0%	0%
Oc1cc(Nc2ccnc3cc(I)ccc23)ccc1F [GW552771]	10%	99.1%	99.6%	91.7%	54%	97.4%	100%	93.7%	69%	19%	38%	0%	16%	0%	34%	15%	1%	0%	18%	0%
O=C(Nc1n[nH]c2cc(-c3ccoc3)ccc12)C1CC1 [SB-738481]	45%	25%	0%	0%	0%	30%	19%	46%	0%	0%	0%	0%	0%	0%	0%	0%	0%	23%	0%	0%
Cc1occc1-c1ncc(OC[C@@H](N)Cc2c[nH]c3ccccc23)cc1-c1ccc2[nH]nc(C)c2c1.O=C(O)C(F)(F)F [GSK682037]	61%	13%	33%	47%	8%	0%	0%	0%	0%	25%	82%	97%	99.8%	87%	24%	12%	0%	0%	0%	0%
